High-throughput results from PubChem BioAssay.
HCMV inh: qHTS Assay for inhibitors of the human cytomegalovirus (HCMV). HFF cells, HCMV-luciferase reporter, 72 h; active compounds read low. activity change, negative = inhibition, % at 57.5 µM. actives 4.5% (n = 410,000); in the data active = activity change below about -60%; inconclusive = no clear call, values can overlap the other calls; inactive = above about -39%; also: % is scaled to controls: 0 for no effect and ±100 for the full control effect
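Steps: HFFs plated, 16 h 37C; compounds added; HCMV-luciferase added to MOI 1 PFU/cell; 72 h 37C; OneGlo reagent, 5 min room temperature; luminescence read, normalized to controls.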
CHX counter: Cycloheximide Counterscreen for Small Molecule Inhibitors of Shiga Toxin. cell reporter, cycloheximide protein synthesis inhibition counterscreen. AID 2314, 2010. max response, %. actives 12% (n = 300,000); in the data active = max response mostly above about 13%, no sharp cut-off; inactive = mostly below about 14%; also: read at 38.3 µM for the half of the compounds with a filed dose; 0% is about no effect
Shiga inhibitor: A qHTS for Small Molecule Inhibitors of Shiga Toxin; Vero cells, Shiga toxin protein synthesis inhibition reporter; inhibition, % at 38.7 µM; actives 9.2% (n = 290,000); AID 2315, 2010; in the data active = inhibition mostly above about 28%, no sharp cut-off; inactive = mostly below about 43%; also: 0% is about no effect
Pf growth 96h: Primary qHTS for delayed death inhibitors of the malarial parasite plastid, 96 hour incubation; P. falciparum luciferase reporter growth, 96 h; Potency, µM (series often up to 28.7 µM), for inactives: top-dose activity change, negative = inhibition, actives largely listed as inhibitors; actives 6.9% (n = 320,000); AID 504834, 2011; also: potency is read from the fitted curve at half-maximal effect; % is scaled to controls: 0 for no effect and ±100 for the full control effect
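Erythrocytes infected with luciferase-expressing P. falciparum were dispensed at 2% hematocrit and 0.05% parasitemia (final), then incubated with compounds 96 hours at 37 C in 5% CO2. Luminescence after detection reagent addition reported growth.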
Pf growth 48h: Primary qHTS for delayed death inhibitors of the malarial parasite plastid, 48 hour incubation; P. falciparum luciferase growth in erythrocytes, 48 h; Potency, µM (doses to about 28.7 µM), for inactives: at the highest dose activity change, negative = inhibition, usual class: inhibitors; actives 5.9% (n = 310,000); AID 504832, 2011; also: potency is read from the fitted curve at half-maximal effect; % is scaled to controls: 0 for no effect and ±100 for the full control effect
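Parasite viability was followed by luminescence of a genomically integrated firefly luciferase. Cultures held 0.1% parasitemia at 2% hematocrit (final), incubated under 5% CO2 at 37 C.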
* marks the source's active call; other numbers are inactive results; i = inactive; ? = inconclusive; nt = no result shown; + = active, no number; [ ] = remark or other dose. Compounds with a hit are over-represented: about 20% of the library has one in this group of screens. Unless noted, calls follow the shape of the dose curve; as a rule, active = well fitted inhibition curve with a large enough effect; inconclusive = small, poorly fitted or top-dose-only effect, or another doubt; inactive = no such curve, though single readings can be large or run the other way.

SMILES | HCMV inh | CHX counter | Shiga inhibitor | Pf growth 96h | Pf growth 48h
CC(C)=NNc1nc(-c2ccccc2)cs1 | 45.2 | 22.2* | 65.9 | 111.4% | 34.7%
COc1ccc(N2CCN(Cc3cc(=O)oc4c3ccc3ccccc34)CC2)cc1 | nt | -2.5 | 2.1 | 11.7µM* | -15.8%
O=C(CSCc1ccc([N+](=O)[O-])cc1)N/N=C/c1ccncc1 | -62.7* | -7.5 | -14.3 | -18.2% | ?
Cc1cc(Br)ccc1NC(=O)CCS(=O)(=O)c1cccc2nsnc12 | -23.9 | nt | nt | nt | nt
O=C(COC(=O)Cc1ccccc1F)Nc1ccc2c(c1)OCCO2 | -33.1 | 33.3* | 59.0* | 0.0% | 11.8%
O=C(c1cnn(-c2ccc(F)cc2)c1-n1cccc1)N1CCN(c2ccccc2)CC1 | -15.6 | nt | nt | nt | nt
C=CCN=C1CC(C)(C)C(C(=O)OC)C(O)=C1C(=O)CCC (centres undefined) | 6.5 | 11.2 | -7.0 | 46.6% | 2.5%
Cc1cccc(C2c3[nH]c4ccccc4c3CCN2C(=O)Cc2n[nH]c(C)n2)n1 (centres undefined) | -17.0 | 2.1 | 2.5 | i | -10.8%
CCOc1ccc(S(=O)(=O)N2CCOCC2)cc1NC(=O)CN1C(=O)NC2(CCCCC2)C1=O | 0.0 | nt | nt | -0.4% | -8.8%
CCOC(=O)c1cc2c(=O)n3ccccc3nc2n(CC2CCCO2)c1=NC(=O)c1ccccc1OCC (centres undefined) | -2.5 | nt | nt | nt | nt
CSc1nc(N)nc(SCC(=O)c2ccc(C)cc2)c1C#N | 18.8 | 27.9* | + | ? | 85.1%
COc1ccc(-n2c(=O)c3ccccc3n(CC(=O)NCC3CCCO3)c2=O)cc1 (centres undefined) | -19.5 | -8.0 | -5.7 | 15.5% | -2.7%
O=C(O)CCN1C(=O)/C(=C/c2cn(-c3ccccc3)nc2-c2cccs2)SC1=S | -61.2* | 1.1 | -4.4 | 18.0% | -14.3%
COc1ccc(NC(=O)CCC(=O)c2ccc(F)cc2)cc1 | 28.2 | nt | nt | nt | nt
COc1ccccc1NC(=O)c1ccc2nc(-c3ccccc3)c(-c3ccccc3)nc2c1 | -6.7 | -4.7 | -10.8 | ? | ?
c1ccc(CSc2ccc3nnc(-c4ccccn4)n3n2)cc1 | 2.2 | -3.1 | -3.9 | ? | ?
CC(=O)N1CCCc2cc(S(=O)(=O)N(C)CC(=O)Nc3ccc(Cl)cc3C)ccc21 | -22.4 | nt | nt | nt | nt
O=C(c1ccc(Cl)cc1)C1CCN(C(=O)c2ccc(F)cc2)CC1 | -35.2 | 0.7 | 2.0 | 13.1µM* | -10.2%
Cc1ccccc1-c1noc(-c2ccc(Cl)cc2)n1 | 119.4 | 24.0* | 25.7 | ? | 133.1%
Cn1cc(C=O)c(-c2ccc3c(c2)OCCCO3)n1 | 64.1 | 43.8* | 82.8* | 1.3% | 5.7%
Cc1ccc(N2C(=O)SC(Cc3ccccc3)C2=O)cc1 (centres undefined) | 3.1 | 13.8* | 41.6* | 105.5% | 31.1%
O=C(CCc1ccccc1)NC(NC(=S)Nc1ccc(Cl)cc1)C(Cl)(Cl)Cl (centres undefined) | -38.6 | -1.8 | -11.1 | ? | nt
CCC1CCCCN1S(=O)(=O)c1ccc(C(=O)Nc2sc3c(c2C(=O)NC)CCC3)cc1 (centres undefined) | -15.3 | nt | nt | nt | nt
CC(=O)c1ccc(NC(=S)N2CCCCCC2)cc1 | 37.7 | 21.2* | 66.9* | 3.2% | 95.2%
CCOC(=O)/C(C#N)=C(C)/C=C1\Sc2ccccc2N1CC | 91.5 | 13.5 | -5.6 | -9.7% | 4.9%
SMILES | HCMV inh | CHX counter | Shiga inhibitor | Pf growth 96h | Pf growth 48h
O=C(CCNC(=O)c1ccc([N+](=O)[O-])cc1)Nc1ccccc1N1CCCC1 | ? | 1.1 | 7.6 | ? | -5.1%
O=C(N/N=C/c1cccc2ccccc12)c1cccs1 | nt | 72.7* | 87.3* | 3.7% | 11.7%
COc1ccc2nc(NC(=O)c3cc(C)oc3C)sc2c1 | 45.8 | 18.0* | 36.0* | -92.8% | 22.9%
Cc1c(Cl)cccc1NC(=O)Nc1nnc(N2CCCCCC2)s1 | 7.0 | nt | nt | nt | nt
CC(C)(C)S(=O)(=O)/C(C#N)=N/Nc1ccc(Cl)cc1 | -82.4* | 9.6 | -10.9 | -7.6% | ?
COc1ccc(-c2ccc3oc(-c4ccc(OC)cc4)c(C#CCO)c3c2)cc1 | -92.5* | nt | nt | nt | nt
COc1ccc(-c2cc(C(=O)N/N=C(\C)c3cccnc3)c3ccccc3n2)cc1 | 47.5 | 12.0* | 53.4 | 5.9% | 11.5%
Cc1ccc(NC(=S)N2CCCCCC2)cc1 | -10.9 | 37.4* | 74.7* | 93.7% | 34.7%
Cc1ccc2c(c1)[C@@H]1[C@H](CO2)[C@H](c2ccccc2)[C@@]2(C)C(=O)N[C@H](C)C(=O)N12 | 1.8 | nt | nt | nt | nt
O=c1ccc(-c2ccccc2)nn1Cc1ccccc1F | -25.7 | 19.2 | 12.5 | 13.1µM* | -33.7%
CC(=O)c1ccc(NC(=S)Nc2ccc3cn[nH]c3c2)cc1 | -67.9* | 12.6 | 47.7 | 0.3% | 4.4%
Cc1cc(C(=O)NCc2ccc3c(c2)OCO3)ccc1[N+](=O)[O-] | -12.3 | 24.8* | 22.9 | 87.3% | 1.3%
Nc1ccc(C(=O)n2c3ccccc3c3ccccc32)cc1 | -79.1* | -6.0 | -14.5 | 2.33µM* | -12.1%
Cc1c(C(=O)OCCOc2ccccc2)[nH]c2c1C(=O)CC(c1ccccc1Cl)C2 (centres undefined) | -85.6* | nt | nt | nt | nt
CCN(CCO)c1nc(NCc2ccccc2)c2cnn(C)c2n1 | -32.9 | -3.6 | -4.9 | -27.5% | ?
O=C(Nc1nc2c(Cl)ccc(Cl)c2s1)C1CC1 | 16.2 | 0.9 | 4.6 | 77.6% | 51.8%
OCCN(CCCn1c(-c2ccncc2)nc2ccccc21)c1nc(CN2CCCCC2)cs1 | 2.4 | -3.5 | 6.0 | ? | -25.2%
COc1ccc(N(C(=O)c2ccco2)C(C(=O)NC2CCCC2)c2ccccc2)cc1 (centres undefined) | -22.8 | 1.2 | -7.2 | -13.5% | -12.1%
COc1cc(OC)cc(C(=O)N=c2sc3ccccc3n2C)c1 | 112.2 | 29.3* | 32.8* | 142.7% | 350.7%
O=C(c1cn(Cc2ccccc2)nc1-c1cccnc1)N1CCc2ccccc2C1 | 16.7 | nt | nt | 13.1µM* | ?
Cc1cc(Cl)cc(Cl)c1OCCOc1cccc2cccnc12 | -13.4 | 8.7 | 13.2 | 4.15µM* | nt
COc1ccccc1NC(=O)c1ccc2c(O)c(S(=O)(=O)c3ccccc3)c(=O)[nH]c2c1 | -35.3 | -1.0 | -5.0 | 11.7µM* | 26.0%
